Screens from PubChem.
TDP1 block: qHTS Assay for Inhibitors of Tyrosyl-DNA Phosphodiesterase (TDP1); Tyrosyl-DNA phosphodiesterase 1 (Homo sapiens), Q9NUW8; recombinant TDP1, AlphaScreen DNA substrate cleavage; Potency, µM (series often up to 130 µM), inactives show at the highest dose activity change, negative = inhibition, usual class: inhibitors; hit rate 0.28% among 350,000; AID 485290, 2010; further: potency means the concentration at half of the fitted maximal effect; on the % scale 0 is the no-effect control and ±100 the full control effect; nearly all actives have a fitted effect of over 40% in size
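Here, a 5' biotin and 3' phosphotyrosine-FITC DNA oligonucleotide reports Tdp1 activity: intact substrate bridges AlphaScreen beads, while cleavage leaves a 3' phosphate and drops signal. All incubations at room temperature.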
PGK inhibitor: qHTS Assay to Find Inhibitors of Phosphoglycerate Kinase; Phosphoglycerate kinase, glycosomal (Trypanosoma brucei brucei), P07378; PGK/GAPDH coupled, Kinase-Glo luminescence, 60 min; Potency, µM (series often up to 57.5 µM), without a hit: at the top dose activity change, negative = inhibition, most hits filed as inhibitors; hit rate 0.043% among 380,000; AID 602233, 2012; further: potency means the concentration at half of the fitted maximal effect; on the % scale 0 is the no-effect control and ±100 the full control effect; nearly all actives have a fitted effect of over 60% in size
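Luminescent ATP detection (Kinase-Glo Plus) follows a 60-minute room-temperature incubation, with wells lacking PGK as controls. Buffer: 100 mM TEA (pH 7.6), 5 mM MgCl2, 0.01% Tween-20. Coupling enzyme GAPDH (100 nM final) supplies unstable 1,3-BPG in-well.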
Tb PFK inh-1: qHTS Assay to Find Inhibitors of T. brucei phosphofructokinase | hit rate 0.17% among 330,000 | T. brucei PFK, ADP-Glo luminescence | ATP-dependent 6-phosphofructokinase (Trypanosoma brucei brucei), O15648 | Potency, µM (highest dose often 57.5 µM), for inactives: top-dose activity, negative = inhibition, usual class: inhibitors | AID 485367, 2010;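 further: potency means the concentration at half of the fitted maximal effect; 0% = uninhibited 1x PFK enzyme wells and -100% = no-enzyme wells; nearly all actives have a fitted effect of over 60% in size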
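PFK 1.25 nM, F6P 0.5 mM, ATP 0.1 mM, 0.1 M TEA pH 8.0, 5 mM MgCl2, 0.01% Tween20, 0.1% BSA; 45 min RT. ADP-Glo readout. qHTS titration up to 57 uM; curves fitted, compounds curve-classed.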
FEN1 inhibitor: qHTS Assay for the Inhibitors of Human Flap endonuclease 1 (FEN1) | AID 588795, 2011 | Potency, µM (highest dose often 114 µM), inactives show at the top dose activity change, negative = inhibition, usual class: inhibitors | Recombinant FEN1 flap cleavage, fluorescence, 15 min | hit rate 0.35% among 390,000 | P39748; further: potency means the concentration at half of the fitted maximal effect; on the % scale 0 is the no-effect control and ±100 the full control effect; nearly all actives have a fitted effect of over 65% in size
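Read-out was taken twice, immediately and after 15 min, following addition of 50 nM substrate to 10 nM FEN1 that had sat with test compound for 15 min at room temperature. Curves came from a four-parameter Hill model.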
PI5P4K alpha inh: qHTS for Inhibitors of phosphatidylinositol 5-phosphate 4-kinase (PI5P4K); max response, %; hit rate 1.2% among 330,000; Phosphatidylinositol 5-phosphate 4-kinase type-2 alpha (Homo sapiens), P48426; AID 652105, 2013; PI5P4Kalpha enzyme, ADP-Glo luminescence, 60 min; stronger effect = lower value; active means max response of -50% or lower; inconclusive means between -30% and -50%; inactive means -30% or higher; further: value at the top dose of about 77 µM; on the % scale 0 is the no-effect control and ±100 the full control effect
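ADP-Glo luminescence end-point read after a 60 min room-temperature kinase reaction of PI5P4Kalpha plus substrate, initiated with ATP at 5 microM final. Buffer: 0.038 M HEPES pH 7.4, EGTA, 0.1% CHAPS, 5% DMSO.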
WRN helicase inh: qHTS for Inhibitors of WRN Helicase | Potency, µM (doses to about 114 µM), for inactives: at the top dose activity change, negative = inhibition, hits mostly inhibitors | WRN helicase unwinding, fluorescent forked duplex, kinetic | hit rate 0.46% among 360,000; further: potency means the concentration at half of the fitted maximal effect; on the % scale 0 is the no-effect control and ±100 the full control effect; nearly all actives have a fitted effect of over 55% in size
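Screening of the MLSMR collection measured strand separation of a quenched forked DNA duplex (100 nM) by 20 nM WRN with 2 mM ATP, all final. Compounds were preincubated with enzyme 15 min at room temperature.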
Tb PFK KinaseGlo: Tb PFK orthogonal confirmatory assay using ATP depletion (Kinase-Glo Plus) as an alternative measure of Tb PFK activity: Hit Validation; shares compounds with Tb PFK inh-1; Tb PFK enzyme, ATP depletion, Kinase-Glo Plus luminescence; Potency, µM (titrated, usually from 57.5 µM), without a hit: at the top dose inhibition; hit rate 47% among 1,100; AID 504636, 2011; calls by dose curve; further: potency means the concentration at half of the fitted maximal effect; nearly all actives have a fitted effect of over 60% in size
Tb PFK inh-2: Inhibitors of T. brucei phosphofructokinase: Hit Validation. shares compounds with Tb PFK inh-1. purified T. brucei PFK, ADP-Glo luminescence, 45 min. Potency, µM (doses to about 57.5 µM), inactives show at the highest dose activity change, negative = inhibition, usual class: inhibitors. hit rate 41% among 1,100. AID 504637, 2011;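 further: potency means the concentration at half of the fitted maximal effect; plate controls were full PFK enzyme control for no effect and no enzyme control for full effect; nearly all actives have a fitted effect of over 60% in size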
Numbers without * were called inactive; i = inactive; u = inconclusive; x = no result shown; [ ] = remark or other dose. Hits are enriched below; roughly 1.5% of the tested compounds scored in any of these assays. Unless noted, the call rests on the fitted dose curve; in most records, active means well fitted curve in the direction sought with a large enough effect; inconclusive means small, poorly fitted or top-dose-only effect, or another doubt; inactive means no such curve, though single readings can be large; an effect the other way counts as inactive or inconclusive.

SMILES | TDP1 block | PGK inhibitor | Tb PFK inh-1 | FEN1 inhibitor | PI5P4K alpha inh | WRN helicase inh | Tb PFK KinaseGlo | Tb PFK inh-2
CC(N)(COP(=O)(O)Oc1ccccc1)C(=O)O (centres undefined) | 5% | x | x | x | x | x | x | x
CC1Cc2cc(/C(O)=C3/C(=O)C(=O)N(CCCn4ccnc4)C3c3cccc([N+](=O)[O-])c3)ccc2O1 (centres undefined) | 5% | 3% | 11µM* | 17% | 5 | -6% | 6.7µM* | 21µM*
C=C(C)C(=O)Nc1cccc(C2=NOC3(C2)C[C@H](C(N)=O)N(C(=O)COc2ccc(Cl)cc2)C3)c1 (some centres undefined) | 11µM* | u | u | -20% | u | u | 0.54µM* | 0.67µM*
O=C(CSc1nnc(CNc2ccc(F)cc2)o1)N1CCN(C(=O)c2ccco2)CC1 | 7% | 4%[11.5 µM] | u | 6% | x | -2% | 15µM* | 24µM*
N#CCSc1nnc(CNc2cccc(Cl)c2)o1 | 0% | 1% | 24µM* | -1% | x | -1% | 13µM* | 21µM*
O=c1cc(/N=C/c2coc3c(ccc4ccccc43)c2=O)[nH]c(=S)[nH]1 | 6% | -2% | u | -32% | -75* | -4% | -27% | u
Nc1nc(=S)c2ncn(C3CCCC3)c2[nH]1 | -3% | -5% | u | -6% | -9 | -4% | u | u
CCN1CCN(c2ccc([N+](=O)[O-])cc2C=C2C(=O)NC(=O)NC2=O)CC1 | -3% | i | -18% | -4% | -27 | -30% | x | x
O=C(N/N=C/c1c(O)n(-c2ccccc2)c(=O)[nH]c1=O)c1ccncc1 | 5% | i | 3% | 12% | -27 | -34% | x | x
Cc1ccc(-c2c[n+](Cc3ccc(Cl)c(Cl)c3)c3n2CCC3)cc1 | 3% | i | 6µM* | 0% | 5 | -14% | 4.8µM* | 13µM*
CC(C)(c1ccc(OCC2CO2)cc1)c1ccc(OCC2CO2)cc1 (centres undefined) | -9% | x | x | x | x | x | x | x
C=C(Cl)CCl | 5% | x | x | x | x | x | x | x
Cc1cc(C)c2c(=O)n(CC(=O)Nc3ccc(Br)c(C)c3)sc2n1 | x | -8% | 13µM* | u | -62* | 3% | 2.7µM* | 3µM*
C[C@@H](Cc1cccc(C(F)(F)F)c1)NCCCc1ccccc1 | 12%[56.1 µM] | x | x | x | x | x | x | x
O=[As]O[As]=O (centres undefined) | 2% | x | x | x | x | x | x | x
NC(N)=Nc1ccc2[nH]c3c(c2c1)C[C@]1(O)[C@@H]2Cc4ccc(O)c5c4[C@]1(CCN2CC1CC1)[C@@H]3O5 | -5%[56.1 µM] | x | x | x | x | x | x | x
CN1C(=S)SC(N(O)C(=O)Nc2ccc(Cl)c(Cl)c2)C1(C)C (centres undefined) | 8% | -7% | u | -12% | 16 | -6% | u | u
Nc1ccn(Cc2cccc(Cl)c2)n1 | 4% | 8% | 27µM* | -1% | 0 | -24% | 19µM* | u
O=C(CCN1CCN(Cc2ccccc2)CC1)NNC(=O)Cc1ccc(Cl)c(Cl)c1 | 2% | -8% | 17µM* | -3% | 8 | -2% | 8.5µM* | 11µM*
NC(=NCc1ccc(Cl)cc1)SCCCc1cnc[nH]1 | 20% | x | x | x | x | x | x | x
C[C@]12C/C(=C/O)C(=O)C[C@@H]1CC[C@@H]1[C@@H]2CC[C@@]2(C)[C@H]1CC[C@]2(C)O | 19% | x | x | x | x | x | x | x
O=C1NC(=O)N(CCc2ccc(F)cc2)C(=O)/C1=C\C=C\c1ccccc1 | 2% | -4% | -1% | 0% | -4 | -18% | x | x
COC(=O)c1cccc(NC(=O)N2C[C@H]3C[C@@H](C2)c2cccc(=O)n2C3)c1 | x | 7% | 4% | 21% | 4 | 3% | x | x
Cc1cc(C)c2c(=O)n(CC(=O)NC3CCCC3)sc2n1 | x | -5% | 6µM* | u | -64* | 2% | u | 5.4µM*
CCC1C2CC3C4N(C)c5ccccc5[C@]45CC(C2C5O)N3C1O (some centres undefined) | 12%[56.1 µM] | x | x | x | x | x | x | x
SMILES | TDP1 block | PGK inhibitor | Tb PFK inh-1 | FEN1 inhibitor | PI5P4K alpha inh | WRN helicase inh | Tb PFK KinaseGlo | Tb PFK inh-2
O=C(Nc1ccccc1)c1ccccc1I | 27% | x | x | x | x | x | x | x
Cc1ccc(NC(=O)c2ccc(Cl)c(N3C(=O)C=CC3=O)c2)cc1 | 10% | -4% | u | -6% | -68* | 50µM* | 12µM* | u
COC(=O)[C@]1(C)CC[C@@]2(C)CC[C@@]3(C)C4=CC=C5C(=CC(=O)C(O)=C5C)[C@@]4(C)CC[C@@]3(C)C2C1 (some centres undefined) | 9%[12.3 µM] | x | x | x | x | x | x | x
CCN(CC)CCOC(=O)c1ccc(N/C=C(/C#N)c2nc(-c3cc4ccccc4oc3=O)cs2)cc1 | x | -6% | u | u | u | -24% | -25% | u
NC(N)=NS(=O)(=O)c1ccc(NC(=S)NC(=O)Cc2ccc(Cl)cc2)cc1 | x | -3% | u | 19% | -2 | 0% | 27µM* | 30µM*
CCC(=O)OCCNc1cc(Sc2nc3ccccc3[nH]2)c2nonc2c1[N+](=O)[O-] | -6% | -10% | u | -23% | -56* | u | 6µM* | 9.5µM*
Clc1ccccc1C(c1ccccc1)(c1ccccc1)n1cccn1 | 6% | x | x | x | x | x | x | x
Cc1cc(NS(=O)(=O)c2ccc(NC(=O)Cc3ccc(Cl)c(Cl)c3)cc2)no1 | 0% | -3% | 1.2µM* | 7% | -1 | -35% | 0.43µM* | 0.76µM*
O=c1[nH]c2ccccc2n1C1CCN(CCCC(c2ccc(F)cc2)c2ccc(F)cc2)CC1 | 5% | i | 3% | -24% | -51* | -12% | x | x
CCCCOCN(C(=O)CCl)c1c(CC)cccc1CC | 16% | x | x | x | x | x | x | x
O=C(/C=C/c1ccco1)OCC(=O)N1CCCCC1 | 7.1µM* | -3% | u | 2% | 11 | 3% | 6µM* | u
